The source of these data is PubChem BioAssay (Tox21).

Where “and” joins values, the source holds several entries; their conditions need not be identical. Equal values may be shown once. Unmarked numbers belong to inactive results. A call without a number means that no potency is given here. The source holds several records for some structures; these can differ, active in one and inactive in another. Calls of active or inactive are those of the source. Calls come from the whole dose curve.
Potency is the fitted concentration of half-maximal effect.

Estrogen receptor (Homo sapiens), sequence (P03372 whole entry, looked up): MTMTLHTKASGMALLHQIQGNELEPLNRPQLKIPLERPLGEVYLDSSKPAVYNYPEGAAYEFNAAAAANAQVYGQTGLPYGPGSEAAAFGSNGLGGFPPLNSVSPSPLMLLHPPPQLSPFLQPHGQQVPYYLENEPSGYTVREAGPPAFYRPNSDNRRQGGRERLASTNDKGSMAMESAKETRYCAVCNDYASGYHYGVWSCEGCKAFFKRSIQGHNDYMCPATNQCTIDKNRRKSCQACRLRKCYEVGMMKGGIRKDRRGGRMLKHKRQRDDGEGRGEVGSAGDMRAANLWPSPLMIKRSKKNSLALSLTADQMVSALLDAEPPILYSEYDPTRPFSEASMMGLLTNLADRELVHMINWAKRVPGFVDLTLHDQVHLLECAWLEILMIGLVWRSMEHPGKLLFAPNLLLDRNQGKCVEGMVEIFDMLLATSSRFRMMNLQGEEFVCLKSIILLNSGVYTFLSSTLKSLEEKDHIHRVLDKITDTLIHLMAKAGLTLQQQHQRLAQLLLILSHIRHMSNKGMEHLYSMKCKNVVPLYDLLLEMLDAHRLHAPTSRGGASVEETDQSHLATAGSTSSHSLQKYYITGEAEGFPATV

The test addresses Estrogen receptor (Homo sapiens) (UniProt P03372). The test can be described thus: qHTS assay to identify small molecule agonists of the estrogen receptor alpha (ER-alpha) signaling pathway in the presence of an antagonist (AID 1259383). For activation: top concentration of the series differs between compounds. Note: nearly all actives have a fitted effect of over 15% in size. The note with it: VM7Luc4E2 cells, ERE-luciferase, +ICI-182,780, 22 h; series mostly up to 92.4 µM. The source says: National Center for Advancing Translational Sciences [NCATS] NIH Chemical Genomics Center [NCGC] U.S. Environmental Protection Agency [EPA] National Institutes of Environmental Health Sciences [NIEHS] National Toxicology Program [NTP] Assay overview: Estrogen receptor (ER), a member of nuclear hormone receptor plays an important role in development, metabolic homeostasis and reproduction. Two subtypes of ER, ER-alpha and ER-beta, have similar expression patterns with some uniqueness in both types. Endocrine disrupting chemicals (EDCs) and their interactions with steroid hormone receptors like ER causes disruption of normal endocrine function. Therefore, it is important to understand the effect of environmental chemicals in ER signaling pathway. For identifying ER agonists, VM7Luc4E2 cell line has been used in the current assay. VM7Luc4E2 cell line (provided by Denison MS, University of California) endogenously expresses full-length ER-alpha and is stably transfected with a plasmid containing four estrogen responsive elements (ERE) upstream of a luciferase reporter gene. This current screening for measuring luciferase reporter gene activity using VM7Luc4E2 cells against Tox21 10K library collection is a confirmation study on agonist mode screening in presence of ER-antagonist (ICI-182,780) at 10.0nM final concentration.
Assay Protocol Summary: VM7Luc4E2 cells were cultured in phenol red free assay medium containing 10% charcoal stripped FBS for 5 days prior to the assay. The cells were dispensed at 4,000 cells in 4uL of assay medium per well into white wall/solid-bottom 1536-well plates (Corning Life Sciences, Corning, NY) using a Multidrop Combi (Thermo Fisher Scientific Inc., Waltham, MA) dispenser. After the assay plates were incubated at 37C and 5% CO2 for 24hr, 1uL of 10.0nM (final concentration) ICI-182,780 or assay buffer was added using two separate tips of Flying Reagent Dispenser (FRD, Aurora Discovery, San Diego, CA). Then 23nL of compounds dissolved in DMSO at 15 concentrations and positive controls or DMSO only was transferred to the assay plates by a Pintool station (Wako, San Diego, CA). The assay plates were incubated at 37C and 5% CO2 for 22hr. For luciferase read, 4uL/well ONE-Glo reagent (Promega Corporation, Madison, WI) was added to each well using FRD and after 30min incubation at room temperature, luminescence signal was measured on ViewLux plate reader (PerkinElmer, Shelton, CT).
With `CN1C(C(=O)Nc2ccccn2)=C(O)c2ccccc2S1(=O)=O`, the Potency entry was “inactive”. For the compound `C=CC(C)(CCC=C(C)C)OC(C)=O` (stereo not given), the Potency entry is “inactive”. For the compound `O=C(COc1ccc(Cl)cc1)N1CCN(Cc2ccc3c(c2)OCO3)CC1`, the Potency entry is “inactive”. Regarding `COC(C)COC(C)COC(C)CO` (stereo not given), the Potency result is “inactive”.

Consider `COc1ccccc1/C=C/C=O`, for which the Potency entry was “inactive”. Still for that read-out and setting: as for `Cc1[nH]c(=O)c(C#N)cc1-c1ccncc1`, the entry is “inactive”.

Consider `CCC(C)OC(=O)c1ccc(O)cc1` (stereo not given), for which the Potency was 19.4 µM (active) and 48.6 µM (active). For `CNCCCC12CCC(c3ccccc31)c1ccccc12`, the Potency result was “inactive”. Still for that read-out and setting: with `c1cc(N(CC2CO2)CC2CO2)ccc1OCC1CO1` (stereo not given) the entry was “inactive”; with `CC(C)OB(OC(C)C)OC(C)C`, “inactive”. Same read-out and setting: with `CN(C)CCC=C1c2ccccc2CCc2ccccc21` the entry was “inactive”; with `Cc1ccc2c(n1)Oc1ccc(C(C)C(=O)OCC(=O)N(C)C)cc1C2` (stereo not given), “inactive”; with `CCCCCCCCCCCO`, “inactive”. As to `Cc1cccc([N+](=O)[O-])c1C`, the Potency entry was “inactive”.

Turning to `S=C(NC1CCCCC1)NC1CCCCC1`, the Potency entry was “inactive”. For `C#C[C@]1(O)CC[C@H]2[C@@H]3CCc4cc(OC)ccc4[C@H]3CC[C@@]21C`, the Potency is 137 nM (active) and 211 nM (active).

As for `CCCCNS(=O)(=O)c1ccccc1`, the Potency entry is “inactive”. The same measure, in the same setting: as for `O=C(/C=C/c1ccccc1)OCc1ccccc1`, the entry is “inactive”; as for `COc1cccc2c1C(=O)c1c(O)c3c(c(O)c1C2=O)C[C@@](O)(C(=O)CO)C[C@@H]3O[C@H]1C[C@H](N)[C@H](O)[C@H](C)O1`, “inactive”.

Turning to `CCCCOCCOCCO`, the Potency entry is “inactive”. `Nc1ncnc2nc[nH]c12`: the Potency entry was “inactive”. On the same count and under the same terms, with `COC(=O)CCC(=O)OC` the entry was “inactive”; with `CCCCOCCOCCOCCO`, “inactive”. As to `c1ccc2c(c1)Oc1ccccc1S2`, the Potency result is “inactive”. Same read-out and setting: as for `C[C@]12CC[C@H]3[C@@H](CCC4=CC(=O)CC[C@@]43C)[C@@H]1CC[C@@H]2C(=O)CO`, the entry is “inactive”. On the same count and under the same terms, with `OC1CCCCCCCCCCC1` the entry was “inactive”; with `CC(=O)CC/C=C(\C)CCC=C(C)C`, “inactive”. The same measure, in the same setting: as for `Cc1cccc(C(=O)O)c1`, the entry is “inactive”; as for `CC(C)OC(=O)C(C)(C)Oc1ccc(C(=O)c2ccc(Cl)cc2)cc1`, “inactive”. Turning to `C[C@]12CCC(=O)C=C1CC[C@@H]1[C@@H]2C(=O)C[C@@]2(C)[C@H]1CC[C@]2(O)C(=O)CO`, the Potency result is “inactive”. For the compound `OCCO`, the Potency entry was “inactive”. Same read-out and setting: as for `CCC(C)CO` (stereo not given), the entry is “inactive”; as for `c1ccc2sc(SSN3CCOCC3)nc2c1`, “inactive”; as for `CC1=CCC(C(C)(C)O)CC1` (stereo not given), “inactive”.

Take `C=C(C)C(=O)OCCOC(=O)C(=C)C`: the Potency result is “inactive”. The same measure, in the same setting: as for `Cc1cccc(N(C)C(=S)Oc2ccc3ccccc3c2)c1`, the entry is “inactive”. Same read-out and setting: with `Nc1ccc(Cl)cc1Cl` the entry was “inactive”; with `Oc1ccc(O)cc1`, “inactive”. For the compound `O=C(Nc1ccc([N+](=O)[O-])cc1Cl)c1cc(Cl)ccc1O`, the Potency was 77 nM (active) and the activation is -10.6% [at 19 µM].
